Hit rate of the full screen: of about 5,500 compounds, about 2,000 (36%) were called active. About 18% were inconclusive and are not listed. Cut-off read from the data, not from the text of the source: active = normalized growth mostly below about 0.91 (no sharp cut-off); inconclusive = no clear call, values can overlap the other calls; inactive = mostly above about 0.92. The list shows a part of the results.
Experiment: chemical genetic growth profiling, strain panel (AID 1159580);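 note: tested at 20 µM; growth read once vehicle control cultures reached saturation at 30 °C; 1 = growth at the plate median or of vehicle wells; lower values mean less growth of the strain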
Details: S. cerevisiae deletion strains, growth OD

Measured: normalized growth

CC(C)c1ccc(N2C=Nc3ccc(C(C)C)cc3C2)cc1
inactive: locus YAR019C, strain CDC15, active compounds read low 0.998 | locus YBL105C, strain PKC1, active compounds read low 0.995 | locus YBR135W, strain CKS1, active compounds read low 0.997 | locus YBR136W, strain MEC1, active compounds read low 0.995 | locus YBR160W, strain CDC28, active compounds read low 1 | locus YDL017W, strain CDC7, active compounds read low 1 | locus YDL028C, strain MPS1, active compounds read low 1.01 | locus YDL101C, strain DUN1, active compounds read low 1 | locus YDL108W, strain KIN28, active compounds read low 0.993 | locus YDL132W, strain cdc53, active compounds read low 0.995 | locus YDL214C, strain PRR2, active compounds read low 0.971 | locus YDR052C, strain DBF4, active compounds read low 1 | locus YDR054C, strain cdc34, active compounds read low 0.992 | locus YDR226W, strain ADK1, active compounds read low 0.984 | locus YDR477W, strain SNF1, active compounds read low 0.97 | locus YER123W, strain YCK3, active compounds read low 0.934 | locus YER133W, strain GLC7, active compounds read low 0.968 | locus YFL009W, strain cdc4, active compounds read low 1 | locus YFL029C, strain CAK1, active compounds read low 1 | locus YFR003C, strain YPI1, active compounds read low 1 | locus YFR019W, strain FAB1, active compounds read low 0.942 | locus YFR028C, strain CDC14, active compounds read low 0.987 | locus YGR040W, strain KSS1, active compounds read low 0.973 | locus YGR052W, strain FMP48, active compounds read low 1.09 | locus YGR092W, strain DBF2, active compounds read low 1.01 | locus YHR030C, strain SLT2, active compounds read low 0.898 | locus YHR079C, strain IRE1, active compounds read low 0.988 | locus YHR082C, strain KSP1, active compounds read low 1.04 | locus YHR205W, strain SCH9, active compounds read low 0.975 | locus YIL147C, strain SLN1, active compounds read low 1 | locus YJL095W, strain BCK1, active compounds read low 0.953 | locus YJL128C, strain PBS2, active compounds read low 0.982 | locus YJL157C, strain FAR1, active compounds read low 0.995 | locus YJR016C, strain ILV3, active compounds read low 1 | locus YJR066W, strain TOR1 (second series), active compounds read low 0.972 | locus YJR066W, strain TOR1, active compounds read low 1 | locus YKL048C, strain ELM1, active compounds read low 0.995 | locus YKL067W, strain YNK1, active compounds read low 0.963 | locus YKL101W, strain HSL1, active compounds read low 0.978 | locus YKL193C, strain SDS22, active compounds read low 0.997 | locus YKL203C, strain TOR2, active compounds read low 1.02 | locus YLR113W, strain HOG1, active compounds read low 0.97 | locus YLR133W, strain CKI1, active compounds read low 0.98 | locus YLR403W, strain SFP1, active compounds read low 0.988 | locus YML070W, strain DAK1, active compounds read low 0.96 | locus YMR001C, strain CDC5, active compounds read low 1 | locus YMR205C, strain PFK2 (second series), active compounds read low 0.972 | locus YMR277W, strain FCP1, active compounds read low 0.989 | locus YNL006W, strain LST8, active compounds read low 1.01 | locus YNL020C, strain ARK1, active compounds read low 0.987 | locus YNL161W, strain CBK1, active compounds read low 1 | locus YNL183C, strain NPR1, active compounds read low 0.968 | locus YNL207W, strain RIO2, active compounds read low 1.01 | locus YNL222W, strain SSU72, active compounds read low 1 | locus YNL307C, strain MCK1 (second series), active compounds read low 0.957 | locus YOL078W, strain AVO1, active compounds read low 1 | locus YOL136C, strain PFK27, active compounds read low 0.964 | locus YOR061W, strain CKA2, active compounds read low 0.999 | locus YOR119C, strain RIO1, active compounds read low 1.08 | locus YOR231W, strain MKK1, active compounds read low 0.99 | locus YOR329C, strain SCD5, active compounds read low 0.998 | locus YPL031C, strain PHO85, active compounds read low 0.973 | locus YPL153C, strain RAD53, active compounds read low 0.983 | locus YPL204W, strain HRR25, active compounds read low 0.949 | locus YPL209C, strain IPL1, active compounds read low 1 | locus YPL256C, strain CLN2, active compounds read low 0.97 | locus YPR025C, strain CCL1, active compounds read low 1 | locus YPR106W, strain ISR1, active compounds read low 0.998 | locus YPR111W, strain DBF20, active compounds read low 0.985 | strain NNK1, active compounds read low 1.01 | strain TSCII, active compounds read low 1.01
